# Source: PubChem BioAssay AID463173 (ICCB-Longwood Screening Facility, Harvard Medical School, 2010)
# Among all 52,000 compounds or so, about 4,300 (8.3%) were called active. The sample holds actives, similar compounds and a random draw of the others, so the mix is not that of the screen. Values without a mark were called inactive. No stated cut-off is given here; in the data, active means survival mostly below about 52% (no sharp cut-off); inactive means mostly above about 56%.
# Test system: DeltatarO mutant
# Experiment: growth inhibition of S. aureus wild type versus tarO mutant, primary screen, teichoic acid synthesis inhibitors, RN4220, OD600 (AID 463173)
# Settings: OD600, 18 h, hits give low values, screened at 18.75 µg/mL (by protocol)
row,Structure (SMILES),survival
1,CCCOC(=O)c1c(-c2ccccc2)c(-c2ccccc2)nn(C)c1=O,60%
2,CCOC(=O)c1cnc2ccc(C)cc2c1NCCc1ccc(OC)c(OC)c1,136%
3,COc1ccccc1N1CCN(c2cc(N3CCCC3)nc(C)n2)CC1,98%
4,COc1ccc(NC(=O)C2=CC(c3ccc4c(c3)OCO4)=NS(=O)(=O)N2C)cc1OC,79%
5,Cc1nc2sc(C(N)=O)c(N)c2c(-c2ccc(Br)cc2)c1C(=O)Nc1ccc(Cl)cc1,10% (active)
6,CCCn1c(CNC(=O)c2ccc(F)cc2)nc2ccccc21,76%
7,COC(=O)c1c(NC(=O)/C=C/c2ccc(OC)c(OC)c2)sc2c1CCC2,51%
8,COc1ccc(C(=O)n2nc(N)c3cc4ccc(C)cc4nc32)cc1OC,94%
9,CCCCS(=O)(=O)c1oc(-c2ccc(F)cc2)nc1S(=O)(=O)c1ccccc1,4% (active)
10,O=C1Nc2nc(=O)nc3[nH]c(=O)nc(n23)N1,97%
11,CCCCC(=O)N1CCN(c2nc3c(C)c(C)ccc3s2)CC1,46% (active)
12,Cc1ccc(C)c(NC(=O)Cn2cc(S(=O)(=O)N3CCCC3)c(S(=O)(=O)N3CCCC3)c2)c1,94%
13,CCOc1ccc(CNC(=O)c2ccc3c(c2)sc2nc(-c4ccc(OC)cc4)cn23)cc1,84%
14,CC1=C(C(=O)Nc2cccc(F)c2)C2(CCCCCC2)OC1=O,70%
15,CCOC(=O)c1cc(-c2ccc(F)cc2)n(CCC(=O)Nc2cc(OC)cc(OC)c2)c1C,71%
16,Cc1cccc(N(C)C(=O)Cn2cnc3nc4c(cc3c2=O)CCCC4)c1,17% (active)
17,Cc1cccc(NS(=O)(=O)c2ccc3c(c2)CCN3C(=O)C2CCC2)c1,69%
18,Cc1c(C(=O)N2CCOCC2)sc(NC(=O)c2ccc3c(c2)OCO3)c1C#N,90%
19,Cc1oc(-c2ccc(C(=O)Nc3ccccc3F)cc2)nc1COc1ccccc1,94%

row,Structure (SMILES),survival
1,Cc1ccc(Cn2c(C)c(CNCc3ccc(OC(C)C)cc3)c(C(=O)O)c2C)cc1,121%
2,CCCCSCCCNC(=O)CN1C(=O)COc2ccc(S(=O)(=O)N3CCCC3)cc21,66%
3,CC(C)CCNC(=O)c1nn(C)c2c1CSc1ccccc1-2,70%
4,CCCN1CCN(C(=O)Cn2c(-c3cccs3)cc3ccccc32)CC1,95%
5,CCOC(=O)c1c(S(=O)(=O)NCC(=O)N2CCN(c3cc(C)ccc3C)CC2)c(C)n(C)c1C,71%
6,COc1ccc(-c2nc3c(C#N)c[nH]n3c2NC2CCCC2)c(OC)c1,65%
7,Cc1ccc(Cl)cc1-n1ncc2c(Nc3ccc4c(c3)OCCO4)ncnc21,82%
8,CCOC(=O)c1ccc(NC(=O)CCc2c(C)nc3c(-c4ccc(F)cc4)c(C)nn3c2C)cc1,61%
9,CN1CCN(Cc2c(O)ccc3cc(-c4ccccc4)c(=O)oc23)CC1,105%
10,COc1cccc2cc(-c3nc(-c4cccs4)no3)c(=O)oc12,67%
11,Cc1cccc(N2CCN(C(=O)c3cccn4c(=O)c5cc(Cl)ccc5nc34)CC2C)c1 (configuration not stated),66%
12,CC(=O)Nc1ccc2c(c1)n(C)c(=O)n2C,85%
13,Cn1c(C(=O)N2CCCC(C(=O)N3CCN(c4ccccc4)CC3)C2)cc2sccc21 (configuration not stated),89%
14,CN1CCN(C(=O)C23CC4CC(CC(C4)C2)C3)CC1,111%
15,Cc1c(C)n(Cc2ccccc2)c2ccc(C(=O)N3CCN(c4ccccc4)CC3)cc12,99%
16,COc1ccc(N2CCN(C(=O)CCc3c(C)nc4cc(-c5ccc(Cl)cc5)nn4c3C)CC2)cc1,116%
17,CCc1nc(SC)ncc1C(=O)NCc1cccc(Br)c1,89%
18,Cc1nn(CC(=O)NCc2ccccc2Br)c(=O)c2cc3occc3n12,132%
19,Cc1ccc(C)c(NC(=O)CCc2c(C)nn(-c3ccc(N4CCCC4)nn3)c2C)c1,67%

row,Structure (SMILES),survival
1,COc1ccccc1NC(=O)c1cccc(S(=O)(=O)N2CCCCCC2)c1,40% (active)
2,COc1ccc(/C=C/C(=O)Nc2nc3n(n2)C(c2ccccc2)C=C(c2ccc(Cl)cc2)N3)cc1 (configuration not stated),77%
3,Cc1ccccc1-c1nn2c(=O)cc(CN3CCN(C(=O)c4ccc(C(C)(C)C)cc4)CC3)nc2s1,97%
4,CC(C)Oc1cccc(C(=O)Nc2ccc(-c3nc4cc(Cl)cc(Cl)c4o3)cc2)c1,55%
5,Cc1cccc(NC(=O)CSc2nnc3scc(-c4ccccc4)n23)c1,40% (active)
6,CC(Sc1oc(-c2ccco2)nc1S(=O)(=O)c1ccc(Br)cc1)c1ccccc1 (configuration not stated),70%
7,O=S(=O)(NCCc1csc2nc(-c3ccc(Cl)cc3)nn12)c1cccs1,84%
8,Cc1nc(-c2ccccc2)sc1-c1ccc(SCC(=O)NCc2ccccc2)nn1,58%
9,CCOc1ccc(NC(=O)N2CCC(CN3CCc4ccccc4C3)CC2)cc1,-1% (active)
10,COc1ccc(C)cc1NC(=O)c1cn(C)c(=O)c2cc(OC)c(OC)cc12,72%
11,CC(NC(=O)c1ccc2c(c1)CCN2S(=O)(=O)c1ccccc1)c1ccccc1 (configuration not stated),37% (active)
12,Cc1cccc(C(=O)Nc2sc3c(c2C(=O)N2CCCCC2)CCC(C)C3)c1 (configuration not stated),-6% (active)
13,CCCCC(=O)Nc1cc(-c2nc3ccccc3o2)ccc1OC,7% (active)
14,COc1ccc(C(=O)CC2(O)C(=O)N(CCc3ccccc3)c3ccc(Br)cc32)cc1OC (configuration not stated),53%
15,Cc1ccc2nc(Cl)c3cc(C(=O)NC4CCCCCC4)sc3c2c1,102%
16,O=C(NCCc1ccc(Cl)cc1)c1ccc2c(c1)N(Cc1ccccc1)C(=O)CS2,25% (active)
17,N#CC(C(=O)c1ccc(F)cc1)c1nc2ccccc2[nH]1 (configuration not stated),86%
18,Cc1cc(Cl)ccc1NC(=O)c1cccc(NC(=O)N2CCSc3ncccc32)c1,74%
19,CCN(C(=O)c1cc2c(s1)-c1ccccc1OC2)c1cc(Cl)ccc1OC,15% (active)
